# Measured values: PubChem BioAssay AID1569 (National Center for Advancing Translational Sciences (NCATS), 2009)
# Inconclusive results are not listed. Active and inactive are the calls of the source. Calls come from the whole dose curve; as a rule, active = well fitted inhibition curve with a large enough effect; inconclusive = small, poorly fitted or top-dose-only effect, or effect the other way, or another doubt; inactive = no such curve, though single readings can be large or run the other way.
# Experiment: Confirmation Concentration-Response Assay for lipid storage modulators; note: nearly all actives have a fitted effect of over 80% in size
# Settings: Drosophila S3 cells, lipid droplet BODIPY/CellTracker ratio, 18-24 h
# Excerpt: NIH Molecular Libraries Probe Production Centers Network [MLPCN] NIH Chemical Genomics Center [NCGC] MLPCN Grant: 1 R03 MH085686-01 Assay Submitter (PI): Beller, Mathias; Max-Planck-Institut fur Biophysikalische Chemie NCGC Assay Overview: Storing lipids as a reservoir for energy or the anabolism of elementary metabolites is a common feature of probably all cells and is conserved from bacteria to humans. The universal cellular lipid storage organelle is the so-called lipid storage droplet (LD). Although ubiquitous, LDs share a simple structure composed of a hydrophobic core that harbors the storage lipids, which is shielded by a droplet-specific phospholipid monolayer to which proteins are attached. […] Exo1 identified in the primary screen (AID 1519) and several analogs were measured in the lipid storage assay as 24-point concentration-response curves to confirm potency and SAR.
# We dispensed 4 uL of cells at 1.25 x 10^6 cells/mL into LoBase Aurora COC 1,536-well plates (black walled, clear bottom) with a bottle-valve solenoid-based dispenser (Aurora) to obtain 5,000 cells/well. […] Fluorescence was detected by excitation of the fluorophores with a 488-nm laser on an Acumen Explorer (TTP Lab Tech). […] Cells were detected using channel 3 (575- 640 nm) with 5-um width and 100-um depth filters. The ratio of the total intensity in PMT channel 1 over total intensity of channel 3 was also calculated. […]
# Potency is the fitted concentration of half-maximal effect.
row,SMILES,Potency
1,COc1cc2c(cc1OC)[C@@H]1C(=O)c3ccc4c(c3O[C@@H]1CO2)C[C@H](C(C)C)O4,0.0499 µM (active)
2,O=C(Nc1cccc(Cl)c1)OC1CN2CCC1CC2 (configuration not stated),8.88 µM (active)
